Test results reported in the supplement of paper PMC10849652.
About 7,900 targets were measured; listed, in parts, are those with a hit and a random draw of the rest. About 0.6% of all pairs of compound and target were hits.

compound: COC(=O)N[C@@H](C)CNc1nccc(-c2cn(C(C)C)nc2-c2cc(Cl)cc(NS(C)(=O)=O)c2F)n1 [encorafenib]; experiment: log2 fold change, soluble protein after heating vs DMSO (PISA); higher = thermal stabilisation; K562 cells, 10 uM, 30 min; active = over 0.2 and 3.5 SD of the protein, either way, in both replicates (recomputed)
Method in brief: (§1)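 K562 cells at 2×10^6 cells/mL were given 10 μM compound for 30 min. Aliquots then went through 3 min of heating across 48°C-58°C, were pooled, and were extracted in PBS with 0.5% NP-40 at 4°C, and the supernatant after 21,000xg for 90 min was quantified by TMTpro 16plex LC-MS/MS with channel sums equalised. Thermal stability relative to control samples, from duplicates, is given as log2 fold change.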

UniProt Q8N122, sequence (Q8N122 whole entry, looked up): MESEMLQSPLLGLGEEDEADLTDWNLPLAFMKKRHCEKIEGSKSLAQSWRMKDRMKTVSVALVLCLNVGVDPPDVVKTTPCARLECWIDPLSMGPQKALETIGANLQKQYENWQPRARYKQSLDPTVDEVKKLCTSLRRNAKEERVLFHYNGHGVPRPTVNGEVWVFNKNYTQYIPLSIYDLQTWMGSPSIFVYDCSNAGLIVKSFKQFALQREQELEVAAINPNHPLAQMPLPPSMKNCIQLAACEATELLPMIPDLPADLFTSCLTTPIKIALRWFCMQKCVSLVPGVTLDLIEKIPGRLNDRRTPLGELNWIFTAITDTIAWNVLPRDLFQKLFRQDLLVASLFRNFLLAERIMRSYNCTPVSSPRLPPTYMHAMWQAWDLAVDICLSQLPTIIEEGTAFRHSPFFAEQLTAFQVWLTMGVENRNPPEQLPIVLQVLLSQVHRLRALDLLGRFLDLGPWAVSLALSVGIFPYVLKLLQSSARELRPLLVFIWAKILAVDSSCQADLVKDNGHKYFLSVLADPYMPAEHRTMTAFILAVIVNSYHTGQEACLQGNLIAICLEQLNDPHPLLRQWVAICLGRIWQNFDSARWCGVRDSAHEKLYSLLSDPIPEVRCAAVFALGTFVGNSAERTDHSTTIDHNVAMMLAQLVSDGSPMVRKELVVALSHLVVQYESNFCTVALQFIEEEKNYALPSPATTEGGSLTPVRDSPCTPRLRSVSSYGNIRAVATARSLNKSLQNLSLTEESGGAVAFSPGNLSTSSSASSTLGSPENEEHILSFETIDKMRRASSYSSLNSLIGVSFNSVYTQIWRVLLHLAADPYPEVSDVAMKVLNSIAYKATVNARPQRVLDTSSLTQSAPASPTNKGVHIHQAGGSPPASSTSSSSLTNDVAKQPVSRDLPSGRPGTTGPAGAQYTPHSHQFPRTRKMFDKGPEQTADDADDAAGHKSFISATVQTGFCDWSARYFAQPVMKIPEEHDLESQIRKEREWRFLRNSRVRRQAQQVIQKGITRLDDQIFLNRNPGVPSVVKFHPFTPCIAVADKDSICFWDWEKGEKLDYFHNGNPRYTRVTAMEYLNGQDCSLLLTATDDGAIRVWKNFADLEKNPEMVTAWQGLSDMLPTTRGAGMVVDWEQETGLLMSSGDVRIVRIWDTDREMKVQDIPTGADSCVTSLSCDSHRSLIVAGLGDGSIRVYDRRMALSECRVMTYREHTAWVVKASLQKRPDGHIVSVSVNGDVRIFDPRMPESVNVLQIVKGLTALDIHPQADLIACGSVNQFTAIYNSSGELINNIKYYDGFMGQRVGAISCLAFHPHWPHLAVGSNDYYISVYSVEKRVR
UniProt Q96IZ7, sequence (Q96IZ7 whole entry, looked up): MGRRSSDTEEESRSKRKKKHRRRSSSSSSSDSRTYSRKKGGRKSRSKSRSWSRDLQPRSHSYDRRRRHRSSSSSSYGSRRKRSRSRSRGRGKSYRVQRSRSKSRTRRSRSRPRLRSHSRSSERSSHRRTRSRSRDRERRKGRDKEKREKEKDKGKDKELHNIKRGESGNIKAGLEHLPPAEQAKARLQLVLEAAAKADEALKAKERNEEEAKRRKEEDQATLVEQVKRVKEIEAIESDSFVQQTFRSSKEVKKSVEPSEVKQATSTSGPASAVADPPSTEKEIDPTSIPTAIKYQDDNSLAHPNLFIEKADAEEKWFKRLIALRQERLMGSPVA
UniProt Q96EU6, sequence (Q96EU6 whole entry, looked up): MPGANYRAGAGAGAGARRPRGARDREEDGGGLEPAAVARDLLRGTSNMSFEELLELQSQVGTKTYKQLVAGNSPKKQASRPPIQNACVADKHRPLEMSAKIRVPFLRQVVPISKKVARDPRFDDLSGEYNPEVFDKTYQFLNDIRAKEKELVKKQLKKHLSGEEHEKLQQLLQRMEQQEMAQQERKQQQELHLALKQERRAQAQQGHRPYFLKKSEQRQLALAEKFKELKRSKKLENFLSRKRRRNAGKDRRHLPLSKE
UniProt P46063, sequence (P46063 whole entry, looked up): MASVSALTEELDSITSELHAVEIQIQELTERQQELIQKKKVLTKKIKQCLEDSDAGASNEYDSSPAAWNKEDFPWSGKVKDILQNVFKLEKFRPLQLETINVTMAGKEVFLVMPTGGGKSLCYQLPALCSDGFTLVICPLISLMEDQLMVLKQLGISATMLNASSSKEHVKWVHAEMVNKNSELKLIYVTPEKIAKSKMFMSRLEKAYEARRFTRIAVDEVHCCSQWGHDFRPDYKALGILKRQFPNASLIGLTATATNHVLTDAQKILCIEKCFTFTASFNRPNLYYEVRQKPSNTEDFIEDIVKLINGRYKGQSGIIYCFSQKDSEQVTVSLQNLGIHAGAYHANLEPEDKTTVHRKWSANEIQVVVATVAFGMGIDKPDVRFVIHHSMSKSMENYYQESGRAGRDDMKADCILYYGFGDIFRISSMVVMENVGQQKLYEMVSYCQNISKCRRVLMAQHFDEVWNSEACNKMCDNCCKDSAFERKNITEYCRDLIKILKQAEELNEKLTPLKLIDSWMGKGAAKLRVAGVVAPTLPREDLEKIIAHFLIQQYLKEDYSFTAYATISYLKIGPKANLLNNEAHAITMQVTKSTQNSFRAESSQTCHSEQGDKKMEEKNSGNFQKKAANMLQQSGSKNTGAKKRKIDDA
UniProt Q15418, sequence (Q15418 whole entry, looked up): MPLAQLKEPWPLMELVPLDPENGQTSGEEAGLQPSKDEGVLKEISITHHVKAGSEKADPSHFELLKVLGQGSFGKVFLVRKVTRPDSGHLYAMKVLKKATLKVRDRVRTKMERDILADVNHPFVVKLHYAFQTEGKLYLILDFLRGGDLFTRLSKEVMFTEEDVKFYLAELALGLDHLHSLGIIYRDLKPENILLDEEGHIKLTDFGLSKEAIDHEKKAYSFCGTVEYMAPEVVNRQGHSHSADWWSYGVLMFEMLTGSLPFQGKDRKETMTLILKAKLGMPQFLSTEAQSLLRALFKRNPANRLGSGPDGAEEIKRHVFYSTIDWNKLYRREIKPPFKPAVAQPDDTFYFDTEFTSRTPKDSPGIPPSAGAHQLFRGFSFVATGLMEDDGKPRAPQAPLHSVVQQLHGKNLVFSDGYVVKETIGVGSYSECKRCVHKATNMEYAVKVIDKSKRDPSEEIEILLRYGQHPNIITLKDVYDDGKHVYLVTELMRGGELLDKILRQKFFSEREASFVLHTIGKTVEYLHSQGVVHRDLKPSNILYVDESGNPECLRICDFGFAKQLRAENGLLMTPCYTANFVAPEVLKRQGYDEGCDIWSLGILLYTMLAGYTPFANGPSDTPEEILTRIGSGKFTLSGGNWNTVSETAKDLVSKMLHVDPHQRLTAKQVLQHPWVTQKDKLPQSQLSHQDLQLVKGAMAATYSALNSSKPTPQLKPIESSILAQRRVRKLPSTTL
UniProt Q96D15, sequence (Q96D15 whole entry, looked up): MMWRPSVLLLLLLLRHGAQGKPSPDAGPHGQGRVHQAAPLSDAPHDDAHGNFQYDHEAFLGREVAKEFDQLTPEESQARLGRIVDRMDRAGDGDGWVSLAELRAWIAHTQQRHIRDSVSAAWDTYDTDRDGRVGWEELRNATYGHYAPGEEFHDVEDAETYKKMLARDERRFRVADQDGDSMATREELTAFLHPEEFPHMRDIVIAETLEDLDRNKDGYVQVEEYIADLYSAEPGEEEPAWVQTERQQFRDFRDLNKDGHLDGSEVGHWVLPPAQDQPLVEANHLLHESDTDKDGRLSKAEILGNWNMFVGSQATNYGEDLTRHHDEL
UniProt Q9NQG5, sequence (Q9NQG5 whole entry, looked up): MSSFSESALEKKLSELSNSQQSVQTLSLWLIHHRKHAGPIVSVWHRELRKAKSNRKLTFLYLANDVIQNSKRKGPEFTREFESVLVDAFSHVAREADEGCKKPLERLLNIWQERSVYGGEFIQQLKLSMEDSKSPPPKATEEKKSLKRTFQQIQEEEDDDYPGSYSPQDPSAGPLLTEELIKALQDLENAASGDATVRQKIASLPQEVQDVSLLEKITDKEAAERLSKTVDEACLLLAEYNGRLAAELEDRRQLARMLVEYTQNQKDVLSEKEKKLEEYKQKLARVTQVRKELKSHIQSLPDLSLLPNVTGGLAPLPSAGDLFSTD
UniProt Q15758, sequence (Q15758 whole entry, looked up): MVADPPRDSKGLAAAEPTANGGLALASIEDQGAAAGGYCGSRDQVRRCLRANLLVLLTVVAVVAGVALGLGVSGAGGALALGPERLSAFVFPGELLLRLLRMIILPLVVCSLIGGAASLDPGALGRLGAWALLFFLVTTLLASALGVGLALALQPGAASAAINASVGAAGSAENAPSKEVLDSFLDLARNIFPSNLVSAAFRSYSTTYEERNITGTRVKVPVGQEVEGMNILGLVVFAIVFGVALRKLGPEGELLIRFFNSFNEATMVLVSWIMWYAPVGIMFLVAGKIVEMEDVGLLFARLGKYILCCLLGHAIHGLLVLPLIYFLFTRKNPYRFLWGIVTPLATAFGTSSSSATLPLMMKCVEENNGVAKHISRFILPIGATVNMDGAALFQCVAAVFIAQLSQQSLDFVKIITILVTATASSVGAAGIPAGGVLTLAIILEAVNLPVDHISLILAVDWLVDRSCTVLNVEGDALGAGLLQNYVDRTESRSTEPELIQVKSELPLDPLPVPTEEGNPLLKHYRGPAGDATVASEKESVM
UniProt Q7L4I2, sequence (Q7L4I2 whole entry, looked up): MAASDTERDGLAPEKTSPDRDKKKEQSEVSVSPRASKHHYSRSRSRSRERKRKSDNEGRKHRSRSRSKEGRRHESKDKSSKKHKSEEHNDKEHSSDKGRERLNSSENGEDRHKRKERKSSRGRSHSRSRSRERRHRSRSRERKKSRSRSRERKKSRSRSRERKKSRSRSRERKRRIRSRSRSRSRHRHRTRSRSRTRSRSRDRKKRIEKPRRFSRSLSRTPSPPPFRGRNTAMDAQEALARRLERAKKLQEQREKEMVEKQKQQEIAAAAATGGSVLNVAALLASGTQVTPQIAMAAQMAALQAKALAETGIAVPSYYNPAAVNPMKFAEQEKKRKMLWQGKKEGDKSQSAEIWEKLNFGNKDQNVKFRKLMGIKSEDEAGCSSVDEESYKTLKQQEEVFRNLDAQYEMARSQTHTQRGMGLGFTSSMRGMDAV

log2 fold change, inactive:
SCAF11 (UniProt Q99590) 0.042
SASH1 (UniProt O94885) 0.013
RRP9 (UniProt O43818) -0.005
SLC1A5 (UniProt Q15758) -0.045
RRP12 (UniProt Q5JTH9) 0.138
RSRC2 (UniProt Q7L4I2) -0.005
RBM17 (UniProt Q96I25) 0.05
RAB8B (UniProt Q92930) -0.062
RPP14 (UniProt O95059) 0.046
RNASEH2A (UniProt O75792) -0.003
RNF187 (UniProt Q5TA31) -0.042
SCO2 (UniProt O43819) 0.003
RPL31 (UniProt P62899) 0.088
RSRC1 (UniProt Q96IZ7) 0.023
RNF14 (UniProt Q9UBS8) -0.027
SCAF8 isoform 2 (UniProt Q9UPN6) 0.018
RBM4 (UniProt Q9BWF3) 0.063
RPRD1B (UniProt Q9NQG5) 0.04
RNF2 (UniProt Q99496) 0.003
RPTOR (UniProt Q8N122) 0.047
SLC12A5 (UniProt Q9H2X9) 0.044
RPS6KA1 isoform 2 (UniProt Q15418) -0.018
RCN3 (UniProt Q96D15) 0.054
RRP36 (UniProt Q96EU6) 0.092
RTN4IP1 (UniProt Q8WWV3) 0.02
RPS4X (UniProt P62701) 0.08
RECQL (UniProt P46063) 0.026
RPS27A (UniProt P62979) -0.007
RAC3 (UniProt P60763) -0.07
SART3, A0A499FI31 0.025
RAC1 (UniProt P63000) -0.064
RBM22 (UniProt Q9NW64) 0.036
RFC3 (UniProt P40938) 0.062

compound: COC(=O)[C@H](CCSC)NC(=O)C1=C(C=C(C=C1)NC[C@H](CS)N)C2=CC=CC=C2; experiment: as above
Method in brief: as §1

log2 fold change, inactive:
SCAF11 (UniProt Q99590) 0.188
SASH1 (UniProt O94885) -0.022
RRP9 (UniProt O43818) 0.042
SLC1A5 (UniProt Q15758) 0.058
RRP12 (UniProt Q5JTH9) 0.076
RSRC2 (UniProt Q7L4I2) 0.024
RBM17 (UniProt Q96I25) -0.044
RAB8B (UniProt Q92930) -0.06
RPP14 (UniProt O95059) -0.034
RNASEH2A (UniProt O75792) 0.096
RNF187 (UniProt Q5TA31) -0.05
SCO2 (UniProt O43819) -0.124
RPL31 (UniProt P62899) -0.052
RSRC1 (UniProt Q96IZ7) 0.052
RNF14 (UniProt Q9UBS8) 0.042
SCAF8 isoform 2 (UniProt Q9UPN6) -0.06
RBM4 (UniProt Q9BWF3) 0.025
RPRD1B (UniProt Q9NQG5) -0.004
RNF2 (UniProt Q99496) 0.1
RPTOR (UniProt Q8N122) -0.039
SLC12A5 (UniProt Q9H2X9) 0.075
RPS6KA1 isoform 2 (UniProt Q15418) -0.015
RCN3 (UniProt Q96D15) 0.087
RRP36 (UniProt Q96EU6) 0.05
RTN4IP1 (UniProt Q8WWV3) 0.007
RPS4X (UniProt P62701) 0.014
RECQL (UniProt P46063) -0.026
RPS27A (UniProt P62979) 0.156
RAC3 (UniProt P60763) 0.027
SART3, A0A499FI31 0.001
RAC1 (UniProt P63000) -0.037
RBM22 (UniProt Q9NW64) 0.012
RFC3 (UniProt P40938) -0.058
